Experimental findings from article PMC5540273 (PLoS ONE, 2017) are described below.

Common to all, as to conditions: concentration: 1 μM, replicates: in singlicate; n = 1
The subject of assay [1] is RIPK1.
Assay [2] deals with RIPK2.
For assay [3], the system named is RIPK4.
Assay [4] deals with RIPK5.
Assay [5] concerns ROCK1.
The test system of assay [6] is ROCK2.
Assay [7] relates to ROS1.
In assay [8] the test system is RPS6KA4(Kin.Dom.1-N-terminal).
Assay [9] has as its system RPS6KA4(Kin.Dom.2-C-terminal).
Assay [10] relates to RPS6KA5(Kin.Dom.1-N-terminal).
For assay [11], the system named is RPS6KA5(Kin.Dom.2-C-terminal).
The subject of assay [12] is T1, RSK1(Kin.Dom.1-N-terminal).
T1 construct: gene RPS6KA1

The subject of assay [13] is T2, RSK1(Kin.Dom.2-C-terminal).
T2 construct: gene RPS6KA1

Assay [14] relates to T3, RSK2(Kin.Dom.1-N-terminal).
T3 construct: gene RPS6KA3

Assay [15] relates to T4, RSK2(Kin.Dom.2-C-terminal).
T4 construct: gene RPS6KA3

Assay [16] relates to T5, RSK3(Kin.Dom.1-N-terminal).
T5 construct: gene RPS6KA2

The test system of assay [17] is T6, RSK3(Kin.Dom.2-C-terminal).
T6 construct: gene RPS6KA2

The test system of assay [18] is T7, RSK4(Kin.Dom.1-N-terminal).
T7 construct: gene RPS6KA6

For assay [19], the system named is T8, RSK4(Kin.Dom.2-C-terminal).
T8 construct: gene RPS6KA6

Assay [20] has as its system S6K1.
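Also: KINOMEscan kinase panel screen.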

Consider `NC(=O)c1sc(-n2cnc3ccccc32)cc1OCc1ccccc1F` [GSK1024306], for which the “%Inh” value in assay [1] came to 0%; in assay [2], 13%; in [3], 0%; in assay [4], 0%; in assay [5], 85%; in assay [6], 86%. The “%Inh” value in assay [7] came to 4%; in assay [8], 17%; in assay [9], 0%; in [10], 17%; in [11], 0%; in [12] it was 0%. In addition, the “%Inh” value stood at 32% in assay [13]; 9% in assay [14]; 31% in [15]; 0% in [16]; 0% in assay [17]; 0% in assay [18]. Also, the figures for the “%Inh” value in assay [19] and in assay [20] were 82% and 0%, respectively.
With `CC(C)(C)OC(=O)NC1CCCN(c2cc(-c3ccc4c(N)n[nH]c4c3)nc(N)n2)C1` (stereo not shown) [GSK2286096], the “%Inh” value in assay [1] worked out at 0%; in assay [2], 8%; in [3], 14%; in [4], 0%; in assay [5], 0%; in assay [6], 0%. The “%Inh” value stood at 0% in assay [7]; 0% in [8]; 0% in assay [9]; 0% in assay [10]; 0% in assay [11]; 26% in assay [12]. The “%Inh” value came to 0% in assay [13]; 27% in assay [14]; 100% in [15]; 0% in assay [16]; 0% in [17]; 36% in assay [18]. Also, the “%Inh” value was determined as 23% in assay [19] and 2% in assay [20].
With `FC(F)(F)c1ccc(-c2cc(-c3c[nH]nc3-c3ccccn3)ccn2)cc1` [GW599550], the “%Inh” value stood at 0% in assay [1]; 25% in [2]; 2% in assay [3]; 0% in assay [4]; 26% in [5]; 15% in assay [6]. The “%Inh” value in assay [7] is reported as 31%; in [8] it was 14%; in assay [9] it was 0%; in assay [10], 20%; in [11], 15%; in [12] it was 20%. Further, the “%Inh” value in [13] is on record as 7%; in assay [14], 0%; in assay [15], 2%; in [16], 12%; in assay [17], 5%; in assay [18], 0%. The “%Inh” value is listed as 42% in [19] and 2% in assay [20].
As for `CNc1nccc(-c2c(-c3ccc(F)cc3)ncn2CCCN2CCOCC2)n1` [SB-222516], the “%Inh” value in [1] came out at 9%; in assay [2], 0%; in assay [3] it was 33%; in [4], 0%; in assay [5], 4%; in assay [6], 0%. The “%Inh” value is reported as 3% in [7]; 27% in assay [8]; 1% in assay [9]; 8% in [10]; 17% in assay [11]; 5% in [12]. In addition, the “%Inh” value in [13] is on record as 0%; in [14], 9%; in [15] it was 55%; in assay [16], 3%; in [17], 0%; in [18] it was 7%. Besides, the figures for the “%Inh” value in [19] and in assay [20] were 87% and 2%, respectively.
Regarding `Fc1ccc(-c2ncn(CCCNCc3ccccc3)c2-c2ccncc2)cc1`, the “%Inh” value in assay [1] amounted to 9%; in assay [2], 0%; in assay [3], 29%; in assay [4], 26%; in [5], 27%; in assay [6] it was 32%. The “%Inh” value in [7] is 0%; in assay [8] it was 0%; in assay [9], 32%; in [10] it was 0%; in assay [11] it was 7%; in [12], 0%. Also, the “%Inh” value in [13] is recorded as 22%; in assay [14], 0%; in [15], 22%; in [16], 16%; in [17], 21%; in assay [18], 0%. The “%Inh” value in [19] came to 31%; in assay [20] it was 19%.
Take `CCCc1ccc(S(=O)(=O)NC2CCN(c3ccnc(Nc4ccc(OC)cc4)n3)C2)cc1` (stereo not shown) [GSK1379737]: the “%Inh” value is given as 0% in assay [1]; 0% in [2]; 0% in assay [3]; 0% in assay [4]; 12% in [5]; 28% in assay [6]. Moreover, the “%Inh” value in assay [7] is on record as 5%; in assay [8] it was 4%; in assay [9] it was 0%; in assay [10], 0%; in assay [11], 7%; in [12] it was 0%. In addition, the “%Inh” value amounted to 0% in assay [13]; 2% in assay [14]; 13% in assay [15]; 0% in assay [16]; 0% in assay [17]; 0% in assay [18]. Also, the results for the “%Inh” value in assay [19] and in assay [20] were 0% and 16%, respectively.
Consider `Cl.Cn1ccc(-c2cccc(Nc3ccnc4cc(-c5nccs5)ccc34)c2)n1` [GW525701], for which the “%Inh” value is on record as 0% in assay [1]; 16% in assay [2]; 23% in assay [3]; 0% in assay [4]; 26% in [5]; 39% in [6]. Also, the “%Inh” value in [7] is on record as 0%; in assay [8] it was 0%; in assay [9] it was 0%; in assay [10] it was 24%; in assay [11] it was 39%; in [12], 0%. Further, the “%Inh” value is reported as 0% in assay [13]; 8% in assay [14]; 21% in assay [15]; 2% in assay [16]; 13% in [17]; 0% in assay [18]. For the same compound, the “%Inh” value is listed as 7% in [19] and 0% in assay [20].
In the case of `Fc1cccc(COc2ccc(Nc3ncnc4sc(-c5ccc[nH]5)cc34)cc2Cl)c1` [GW707818], the “%Inh” value in assay [1] turned out to be 34%; in assay [2], 31%; in assay [3] it was 0%; in assay [4] it was 16%; in assay [5] it was 27%; in [6] it was 21%. Also, the “%Inh” value is 8% in [7]; 10% in [8]; 0% in assay [9]; 99.9% in [10]; 20% in assay [11]; 25% in assay [12]. Also, the “%Inh” value in assay [13] came to 8%; in [14] it was 0%; in assay [15] it was 0%; in [16] it was 0%; in assay [17] it was 5%; in assay [18] it was 0%. Moreover, the figures for the “%Inh” value in assay [19] and in [20] were 5% and 0%, respectively.
For `CSc1ccc(NC2=C(c3ccccc3Cl)C(=O)NC2=O)cc1` [SB-342411], the “%Inh” value in [1] is recorded as 0%; in assay [2] it was 32%; in [3], 6%; in [4], 0%; in [5], 0%; in assay [6], 0%. The “%Inh” value is listed as 0% in assay [7]; 0% in [8]; 0% in assay [9]; 5% in [10]; 1% in assay [11]; 6% in [12]. The “%Inh” value in assay [13] came to 15%; in assay [14] it was 0%; in assay [15], 0%; in assay [16], 1%; in [17], 0%; in assay [18], 0%. Besides, the results for the “%Inh” value in assay [19] and in [20] were 0% and 1%, respectively.
Consider `COc1cc2c(Nc3cccc(NC(=O)c4ccccc4)c3)ncnc2cc1OCCCN1CCOCC1` [GSK223810], for which the “%Inh” value in assay [1] stood at 0%; in assay [2] it was 31%; in [3], 0%; in assay [4] it was 8%; in [5] it was 34%; in [6], 14%. Further, the “%Inh” value in assay [7] worked out at 0%; in [8], 9%; in assay [9], 0%; in assay [10], 9%; in assay [11], 0%; in assay [12], 2%. The “%Inh” value in assay [13] was 0%; in assay [14] it was 18%; in [15] it was 20%; in assay [16] it was 13%; in assay [17], 11%; in [18], 20%. In addition, the “%Inh” value in [19] worked out at 14%; in [20], 0%.
On to `O=C(Nc1n[nH]c2nc(-c3ccco3)c(Br)cc12)c1ccc(CN2CCCC2)cc1.O=C(O)[C@H](O)[C@@H](O)C(=O)O` [SB-742352], for which the “%Inh” value worked out at 33% in assay [1]; 47% in [2]; 0% in [3]; 0% in assay [4]; 0% in [5]; 0% in assay [6]. The “%Inh” value in assay [7] turned out to be 12%; in [8] it was 10%; in assay [9] it was 8%; in assay [10] it was 0%; in [11], 0%; in assay [12] it was 5%. In addition, the “%Inh” value in assay [13] is listed as 0%; in assay [14] it was 3%; in assay [15], 0%; in [16], 0%; in assay [17] it was 0%; in assay [18] it was 13%. In addition, the results for the “%Inh” value in [19] and in [20] were 0% and 11%, respectively.
